{"source": "PubChem BioAssay AID1508624", "about": "(National Center for Advancing Translational Sciences (NCATS), 2021)", "note": "Among all 48,000 compounds or so, about 120 (0.25%) were called active. About 4% were inconclusive and are not listed. Many of the other results were omitted from the sample, so actives are more common in it than they were. Unmarked numbers belong to inactive results. Calls come from the whole dose curve; as a rule, active = well fitted activation curve with a large enough effect; inconclusive = small, poorly fitted or top-dose-only effect, or another doubt; inactive = no such curve, though single readings can be large or run the other way. Potency is the fitted concentration of half-maximal effect.", "data": [{"test": "Primary qHTS for Identification of Small Molecule Activators of Huntingtin-Antisense Promoter Activity; note: nearly all actives have a fitted effect of over 55% in size", "conditions": "HEK293 HTT-AS promoter firefly luciferase reporter, 24 h; series mostly up to 57.5 µM; activity change, positive = activation: at the top concentration", "source_text": "Assay Provider: Russell L. Margolis M.D.\nDepartment Neurology, Johns Hopkins University School of Medicine, Baltimore, MD\nHuntington's Disease (HD) is a neurodegenerative disorder caused by a CAG repeat expansion in exon 1 of huntingtin (HTT). While there are currently no disease-modifying treatments for HD, recent efforts have focused on development of nucleotide-based therapeutics to lower HTT expression. As an alternative to siRNA or oligonucleotide methods, we hypothesized that suppression of HTT expression might be accomplished by small molecules that either (1) directly decrease HTT expression by suppressing HTT promoter activity or (2) indirectly decrease HTT expression by increasing the promoter activity of HTT-AS, the gene antisense to HTT that appears to inhibit expression of HTT.\nWe developed and employed a high throughput screen for modifiers of HTT and HTT-AS promoter activity using luminescent reporter HEK293 cells; of the 52,041 compounds tested, we identified 898 replicable hits. We used a rigorous stepwise approach to assess compound toxicity and the capacity of the compounds to specifically lower huntingtin protein in 5 different cell lines, including HEK293 cells, HD lymphoblastoid cells, mouse primary neurons, HD iPSCs differentiated into cortical-like neurons, and HD hESCs. We found no compounds which were able to lower huntingtin without lowering cell viability in all assays, though the potential efficacy of a few compounds at non-toxic doses could not be excluded.\nSEQUENCE No. (1, 2, 3, etc.); […] (e.g., Cells, Incubation, Reagent, etc.); VALUE and DESCRIPTION.\n1; Reagent; 4 uL; 2,500 Hek293 luciferase reporter cells per wells\n3; Compound; 23 nL; Control inhibitor / compound library\n5; Reagent; 2.5 uL; Firefly Luc reagent; Dual-Glo Luciferase Reporter Assay System (Promega)\n6; Time; 10 min; room temperature incubation\n7; Detection; Luminescence; FLuc\nNOTES (numbers refer to sequence above)\n1; High-throughput screening, measuring luminescence from a Hek293 luciferase reporter, was performed in 1,536 well white-walled tissue-culture treated plates. 2,500 cells were plated in 4 µL of Opti-MEM per well using a Multidrop Combi Reagent Dispenser (ThermoFisher).\n2; Assay plates were cultured for 24 hours.\n3; Control inhibitor (PTC124; final concentration of 50 uM) and compound library (at final concentrations of 460 nM - 57.5 uM) were added to the assay plate using the Kalypsis Pintool Robotic System equipped with 1536 pinheads.\n4; Cells were then incubated for 24 hours at 37 degrees C prior to luminescence measurements.\n5; In all cases, luminescence was measured using the Dual-Glo Luciferase Reporter Assay System (Promega) following the manufacturer's instructions.\n6; Room temperature incubation.\n7; Luminescence signal was obtained using the PerkinElmer ViewLux plate reader. Results were normalized to vehicle control (0% activity) and zero RLU (-100% activity).", "values": [{"smiles": "COc1ccccc1N1CCN(C2C(=O)c3ccccc3N2C(C)=O)CC1", "note": "(configuration not stated)", "activity change, positive = activation": "-15.5%"}, {"smiles": "Cc1ccc(NS(=O)(=O)c2ccc3c(c2)CC(=O)N3)cc1Cl", "activity change, positive = activation": "-22.4%"}, {"smiles": "COc1ccc(NC(=O)CCc2nnc3n(CC(C)C)c(=O)c4ccccc4n23)cc1OC", "activity change, positive = activation": "-1.01%"}, {"smiles": "Cc1nnc(SCC(=O)NCc2ccccc2Cl)c2nn(-c3ccccc3)c(C)c12", "activity change, positive = activation": "-52.7%"}, {"smiles": "COc1ccc(CNC(=O)Cn2nnc(-c3ccccc3F)n2)cc1", "activity change, positive = activation": "-9.07%"}, {"smiles": "CSc1nc(Nc2ccc(F)cc2)cc(-c2ccccc2)n1", "activity change, positive = activation": "-31.3%"}, {"smiles": "Cc1cc(Cl)ccc1NC(=O)Cc1ccc(NC(=O)N2CCCCc3ccccc32)cc1", "activity change, positive = activation": "-3.06%"}, {"smiles": "Cc1ccc(C)c(N2C(=O)N(Cc3c(F)cccc3Cl)c3ccccc3S2(=O)=O)c1", "activity change, positive = activation": "-7.55%"}, {"smiles": "COc1ccc(-n2c(=O)c3ccccc3n(Cc3ccccc3Cl)c2=O)cc1", "activity change, positive = activation": "-22.4%"}, {"smiles": "C=Cc1c(C)c2cc3nc(cc4[nH]c(cc5nc(cc1[nH]2)C(C)=C5CCC(=O)O)c(CCC(=O)OC)c4C)[C@@]1(C)C3=CC=C(C(=O)OC)[C@H]1C(=O)OC", "activity change, positive = activation": "-35.4%"}, {"smiles": "COc1cc2[nH]c(=O)n(Cc3ccc(C(=O)NCc4ccc(C)cc4)cc3)c(=O)c2cc1OC", "activity change, positive = activation": "-17%"}, {"smiles": "COc1cc(OC)cc(C(=O)Nc2ccc3nc(Nc4cccc(C(F)(F)F)c4)cc(C)c3c2)c1", "activity change, positive = activation": "-45.6%"}, {"smiles": "Cc1cc(C)c(NC(=O)Cn2c(SCC(=O)NCc3ccccc3)nc3ccccc32)c(C)c1", "activity change, positive = activation": "-19.4%"}, {"smiles": "CSc1ccc(NC(=O)Cn2nnnc2-c2ccccc2F)cc1", "activity change, positive = activation": "2.75%"}, {"smiles": "Cc1ccc(N2CC(NC(=O)Cc3cccs3)CC2=O)cc1", "note": "(configuration not stated)", "activity change, positive = activation": "-7.5%"}, {"smiles": "Cc1ccc(C)c(Cn2c(C)c(CNCc3ccc(F)cc3)c(C(=O)O)c2C)c1", "activity change, positive = activation": "-17.8%"}, {"smiles": "CC1CCN(c2nc3ccc(C(=O)N4CCN(c5ccccc5)CC4)cc3s2)CC1", "activity change, positive = activation": "-77.4%"}, {"smiles": "COc1ccc(CCNC(=O)Cn2c(=O)cc(C(F)(F)F)c3c(C)nn(C)c32)c(OC)c1", "activity change, positive = activation": "-7.62%"}, {"smiles": "Cc1cc(C)cc(NC(=O)CCCc2nc(-c3ccccc3Cl)no2)c1", "activity change, positive = activation": "-12.4%"}, {"smiles": "Cc1cccn2c(=O)c3cc(C(=O)NC(C)c4ccccc4)c(=N)n(CCCO)c3nc12", "note": "(configuration not stated)", "activity change, positive = activation": "13.5%"}, {"smiles": "O=C(CC(c1cccs1)N1Cc2ccccc2C1=O)Nc1ccc(F)cc1F", "note": "(configuration not stated)", "activity change, positive = activation": "-27.2%"}, {"smiles": "COc1cc(C(=O)Nc2ccc(OCc3cc(=O)n4ccc(C)cc4n3)cc2)cc(OC)c1OC", "activity change, positive = activation": "-0.483%"}, {"smiles": "COCCNC(=O)c1ccc2c(c1)N=C(C)c1cc(C)ccc1S2", "activity change, positive = activation": "-31.8%"}, {"smiles": "O=C(Nc1nc2ccc(F)cc2s1)c1nc(SCc2ccccc2F)ncc1Cl", "activity change, positive = activation": "0%"}, {"smiles": "Cn1cc(S(=O)(=O)N2CCCCCC2)cc1C(=O)N1CCN(c2ccc(F)cc2)CC1", "activity change, positive = activation": "-20.1%"}, {"smiles": "COc1ccc(-c2nc3sc(CCNC(=O)C(C)(C)C)c(C)n3n2)cc1", "activity change, positive = activation": "-11.6%"}, {"smiles": "Cc1ccc(-c2cnc(NCc3ccc(C(C)C)cc3)n2C)cc1", "activity change, positive = activation": "-15.5%"}, {"smiles": "CCCCC12CN3CC(C)(CN(C1)C3c1ccc(O)c(OC)c1)C2=O", "note": "(configuration not stated)", "activity change, positive = activation": "0.462%"}, {"smiles": "COc1ccc(Cl)cc1NC(=O)Cn1c(=O)c2ccccc2n2nncc12", "activity change, positive = activation": "-0.66%"}, {"smiles": "CCOC(=O)N1CCC(NC(=O)c2cnn(-c3cccc(C)c3)c2C2CCN(C(=O)OC(C)(C)C)CC2)CC1", "activity change, positive = activation": "7.44%"}, {"smiles": "CSc1ccc(C2C(C(=O)Nc3ccccc3)=C(C)Nc3nc4ccccc4n32)cc1", "note": "(configuration not stated)", "activity change, positive = activation": "-8.48%"}, {"smiles": "CC(Nc1ccc(-c2nc(-c3ccco3)no2)cc1[N+](=O)[O-])c1ccccc1", "note": "(configuration not stated)", "activity change, positive = activation": "18%"}, {"smiles": "Cc1cccc(NC(=O)CSc2nc3c(oc4ccccc43)c(=O)n2-c2ccc(F)cc2)c1", "activity change, positive = activation": "-21.1%"}, {"smiles": "COc1ccc(C)cc1-n1c(-c2ccc(C)cc2)cc2c1CC(C)(C)CC2=O", "activity change, positive = activation": "2.19%"}, {"smiles": "COc1ccc(NC(=O)COCc2cc(-c3ccco3)on2)cc1", "activity change, positive = activation": "7.49%"}, {"smiles": "CCCOc1ccc(-c2cccc(NS(=O)(=O)c3ccccc3)c2)nn1", "activity change, positive = activation": "-27.3%"}, {"smiles": "Cc1ccc(CNS(=O)(=O)c2ccc(-c3cc(C(F)(F)F)on3)s2)cc1", "activity change, positive = activation": "-6.66%"}, {"smiles": "O=C(Nc1cc(-c2nc3ccccc3o2)ccc1Cl)c1cc([N+](=O)[O-])ccc1N1CCOCC1", "activity change, positive = activation": "4.83%"}, {"smiles": "O=C(c1ccc(C(F)(F)F)cc1)N1CCC(c2nc(-c3ccc(S(=O)(=O)N4CCCC4)cc3)no2)CC1", "activity change, positive = activation": "-29.4%"}, {"smiles": "Cc1ccc(S(=O)(=O)N2CCCc3cc(NS(=O)(=O)c4cc(C)ccc4C)ccc32)cc1", "activity change, positive = activation": "-26.5%"}, {"smiles": "COc1cc(NC(=O)CN2CCN(S(=O)(=O)c3ccc(Br)cc3)CC2)cc(OC)c1", "activity change, positive = activation": "0%"}, {"smiles": "CCn1c(=O)c(=O)n(CC)c2cc(N3CCCCC3)c(NC(=O)c3ccc(Cl)cc3)cc21", "activity change, positive = activation": "-4.94%"}, {"smiles": "COc1ccc(-c2nc3c4ccccc4n(CC(=O)Nc4ccc(C(C)=O)cc4)c(=O)n3n2)cc1", "activity change, positive = activation": "0.837%"}, {"smiles": "Cc1ccc2nc(CNC(=O)c3ccccc3)[nH]c2c1", "Potency": "4.47 µM (active)"}, {"smiles": "Cc1cc2c(cc1S(=O)(=O)CCC(=O)Nc1ccc(OC(F)(F)F)cc1)OCC(=O)N2", "activity change, positive = activation": "-17.4%"}, {"smiles": "Cc1ccccc1OCCSc1nc2ccc(NC(=O)c3ccco3)cc2s1", "activity change, positive = activation": "-25%"}, {"smiles": "O=C(NC1CCCCC1)c1ccc(Cn2c(SCc3ccccc3)nc3cccnc32)cc1", "activity change, positive = activation": "-5.82%"}, {"smiles": "CSc1ccccc1-c1nnc(NC(=O)c2ccc3c(c2)OCCO3)o1", "activity change, positive = activation": "23.7%"}, {"smiles": "O=C(NCC(c1ccc(Cl)cc1)N1CCOCC1)c1ccccc1F", "note": "(configuration not stated)", "activity change, positive = activation": "-2.89%"}, {"smiles": "CC(C)CNc1ncnc2c1nnn2C", "activity change, positive = activation": "5.96%"}, {"smiles": "CCOC(=O)c1cccc(NC(=O)c2cc(S(=O)(=O)N3CCCC(C)C3)cn2C)c1", "note": "(configuration not stated)", "activity change, positive = activation": "-36.2%"}, {"smiles": "COc1ccc(CCC(=O)NCCc2csc(-c3ccc(Cl)cc3)n2)cc1", "activity change, positive = activation": "-23.5%"}, {"smiles": "Cc1cccc(N2CCN(C(=O)Cn3ncc4c5ccccc5n(C)c4c3=O)CC2C)c1", "note": "(configuration not stated)", "activity change, positive = activation": "-6.74%"}, {"smiles": "CC1CCCN(S(=O)(=O)c2ccc3[nH]c(=O)cc(C(=O)NCCc4ccc(Cl)cc4)c3c2)C1", "note": "(configuration not stated)", "activity change, positive = activation": "-9.89%"}, {"smiles": "Cc1ccc2onc(CC(=O)N3CCN(c4ccc(Cl)cc4)CC3)c2c1", "activity change, positive = activation": "-13.9%"}, {"smiles": "CCOC(=O)c1ccccc1NC(=O)c1nn(-c2ccc(OC)c(Cl)c2)c(=O)c2c1c1ccccc1n2C", "activity change, positive = activation": "-3.59%"}, {"smiles": "CCn1c(CN2CCC(C)CC2)nc2cc(NC(=O)c3ccccc3[N+](=O)[O-])ccc21", "activity change, positive = activation": "-14.8%"}, {"smiles": "CCn1cc(C(=O)N2CCN(c3cc(Cl)ccc3C)CC2)c(=O)c2cc(S(=O)(=O)N3CCCC3)ccc21", "activity change, positive = activation": "10.5% [at 11.5 µM, percent change from vehicle, -100% = no light]"}, {"smiles": "Cc1ccc(OCC(=O)OCc2cc(=O)n3nc(C4CC4)sc3n2)cc1C", "activity change, positive = activation": "-14.4%"}, {"smiles": "Cc1ccc(Cl)cc1N(C)C(=O)C1CCCN(c2ncnc3onc(-c4ccc(F)cc4)c23)C1", "note": "(configuration not stated)", "activity change, positive = activation": "-34%"}, {"smiles": "COc1cccc(C(c2c(O)cc(C)n(Cc3ccco3)c2=O)N2CCN(c3ccccc3)CC2)c1", "note": "(configuration not stated)", "activity change, positive = activation": "-0.441%"}, {"smiles": "O=C(CSc1nccn1-c1ccc(F)cc1)Nc1cccc2ccccc12", "activity change, positive = activation": "-9.33%"}]}]}
